Test [1] can be described thus: P-glycoprotein substrates identified in KB-3-1 adenocarcinoma cell line, qHTS therapeutic library screen (AID 1346986). Also: nearly all actives have a fitted effect of over 60% in size. The essentials: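 72 h cell-killing screen, 500 cells/well, CellTiter-Glo luminescence. Paired lines KB-3-1/KB-8-5-11; P-gp dependence checked by tariquidar co-treatment and HEK-293 MDR-19 versus empty-vector cells.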
Test [2] is described as follows: P-glycoprotein substrates identified in KB-8-5-11 adenocarcinoma cell line, qHTS therapeutic library screen (AID 1346987). Also: nearly all actives have a fitted effect of over 65% in size. As to activity change, negative = cytotoxicity: % is scaled to controls: 0 for no effect and ±100 for the full control effect. An outline of the steps: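 Luminescence from CellTiter-Glo, read 5 min after addition, quantified survival of KB-8-5-11 (P-gp-overexpressing) cells exposed to compounds for 72 h. AC50 was derived from concentration-response curves.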
Test [3] deals with Cytochrome P450 2D6 (Homo sapiens) (UniProt P10635). The test can be described thus: Cytochrome P450 family 2 subfamily D member 6 (CYP2D6) small molecule antagonists: luciferase biochemical (cell-free) qHTS assay (AID 1645840; active = well fitted curve in the direction sought with a large enough effect in the repeat runs; an effect the other way counts as inactive or inconclusive; also: % is scaled to controls: 0 for no effect and ±100 for the full control effect; nearly all actives have a fitted effect of over 55% in size). An outline of the steps:
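P450-Glo CYP2D6 system: proluciferin substrate converted by enzyme to luciferin, read by luminescence proportional to activity. Enzyme-substrate mix with compound 10 min at room temperature, then NADPH regeneration 1 h before detection reagent.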
On the technique in general: In qHTS, concentration-response curves come from the screen itself.

For test [4], the target named is Cytochrome P450 2C9 (Homo sapiens) (UniProt P11712). The test can be described thus: Cytochrome P450 family 2 subfamily C member 9 (CYP2C9) small molecule antagonists: luciferase biochemical (cell-free) qHTS assay (AID 1645842; active = well fitted curve in the direction sought with a large enough effect in the repeat runs; an effect the other way counts as inactive or inconclusive; also: potency is read from the fitted curve at half-maximal effect; nearly all actives have a fitted effect of over 55% in size). The essentials: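 P450-Glo CYP2C9 system: proluciferin substrate with enzyme in mix containing 0.4% BSA, 10 min at room temperature, then NADPH regeneration solution added and incubated 1 h at 37C. Detection reagent stopped reaction; luminescence read after 20 min as RLU.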

Test [5] can be described thus: Primary redox qHTS assay for identification of artifact compounds. (AID 1845223).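 Also: 0% = DMSO and 100% = reference compound.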 The essentials:
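Redox-cycling detection via DTT (250 uM final) oxidation coupled to Amplex Red (25 uM)/HRP (250 mU/mL) in HBSS. 15 min preincubation plus 30 min after DTT, room temperature. Ex/Em 525/598 nm; 4-parameter Hill fit against DMSO and 10 uM DA3003.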

Test [6] has as its system HaCat. The test can be described thus: Cytotoxic Profiling of Annotated Libraries Using Quantitative High-Throughput Screening (AID 1296008). Also: nearly all actives have a fitted effect of over 60% in size. As to max response: % is scaled to controls: 0 for no effect and ±100 for the full control effect. To be noted: Five cell lines viability, CellTiter-Glo ATP luminescence, 48-72 h; max response: active compounds read low. The essentials: (§1)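 Compounds were pin-transferred onto cells and incubated 48 or 72 hr at 37 degree Celsius, 95% humidity. CellTiter-Glo was added, plates sat 10 min at room temperature, then ATP-coupled luminescence was imaged as the viability read-out.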
For orientation: Cellular ATP, detected with luciferase, serves as a proxy for viable cell number.

A further test concerns KB-3-1. Described as above. To be noted: Five cell lines viability, CellTiter-Glo ATP luminescence, 48-72 h; max response: active compounds read low. An outline of the steps: as §1
Test [7] concerns HACAT. The experiment in a line: qHTS assay to identify novel small-molecules to repurpose for Merkel cell carcinoma treatment (AID 1296009). Also: nearly all actives have a fitted effect of over 60% in size. To be noted: MCC and control cell lines, CellTiter-Glo viability, 72 h; at 44.8 µM (top of the series) unless noted. The essentials: (§2)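 Viability readout: ATP luminescence (CellTiter-Glo) after 72 hr drug exposure at 37 degree celsius. Dose-response format was 8 points for NPC and 11 points for MIPE; data normalized to in-plate controls.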

A further test has as its system HeLa. The experiment in a line: Primary qHTS to identify gynecologic anti-cancer compounds using libraries of approved drugs and bioactive compounds (AID 1345084). Also: % is scaled to controls: 0 for no effect and ±100 for the full control effect; nearly all actives have a fitted effect of over 55% in size. To be noted: Gynecologic cancer cell panel viability, ATPlite luminescence, 48 h; series mostly up to 57.5 µM. An outline of the steps:
(§3)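 Five-concentration response, 48 h; readout is ATP-driven luciferase luminescence.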

The subject of a further test is SKOV3. Described as above. The note with it: Gynecologic cancer cell panel viability, ATPlite luminescence, 48 h; series mostly up to 57.5 µM. The essentials:
as §3

The nature of test [8]: Primary qHTS for inhibitors of nuclear receptor binding SET domain protein 2 (NSD2) in an isogenic RCH-ACV NSD2 p.E1099K mutant (9B) (AID 1645876). Also: % is scaled to controls: 0 for no effect and ±100 for the full control effect; nearly all actives have a fitted effect of over 70% in size.
A short description of test [9]: Primary qHTS for inhibitors of nuclear receptor binding SET domain protein 2 (NSD2) in an RCH-ACV wild type WT cells (2C) (AID 1645877). Also: % is scaled to controls: 0 for no effect and ±100 for the full control effect; nearly all actives have a fitted effect of over 70% in size.
In a further test the test system is NIH3T3. The experiment in a line: qHTS assay to identify novel small-molecules to repurpose for Merkel cell carcinoma treatment (AID 1296009). Also: nearly all actives have a fitted effect of over 60% in size. To be noted: MCC and control cell lines, CellTiter-Glo viability, 72 h; at 44.8 µM (top of the series) unless noted. An outline of the steps: as §2
In another test the test system is CRL-7250. The test is described as above. To be noted: MCC and control cell lines, CellTiter-Glo viability, 72 h; series mostly up to 92 µM. An outline of the steps:
as §2

SMILES strings stand for the structures. Records with an inconclusive call do not appear. A number with no mark means an inactive call. The source made the active and inactive calls. Unless noted, calls follow the shape of the dose curve; as a rule, active = well fitted curve in the direction sought with a large enough effect; inconclusive = small, poorly fitted or top-dose-only effect, or another doubt; inactive = no such curve, though single readings can be large; an effect the other way counts as inactive or inconclusive.

Sequence of Cytochrome P450 2C9 (Homo sapiens) (P11712 whole entry, looked up): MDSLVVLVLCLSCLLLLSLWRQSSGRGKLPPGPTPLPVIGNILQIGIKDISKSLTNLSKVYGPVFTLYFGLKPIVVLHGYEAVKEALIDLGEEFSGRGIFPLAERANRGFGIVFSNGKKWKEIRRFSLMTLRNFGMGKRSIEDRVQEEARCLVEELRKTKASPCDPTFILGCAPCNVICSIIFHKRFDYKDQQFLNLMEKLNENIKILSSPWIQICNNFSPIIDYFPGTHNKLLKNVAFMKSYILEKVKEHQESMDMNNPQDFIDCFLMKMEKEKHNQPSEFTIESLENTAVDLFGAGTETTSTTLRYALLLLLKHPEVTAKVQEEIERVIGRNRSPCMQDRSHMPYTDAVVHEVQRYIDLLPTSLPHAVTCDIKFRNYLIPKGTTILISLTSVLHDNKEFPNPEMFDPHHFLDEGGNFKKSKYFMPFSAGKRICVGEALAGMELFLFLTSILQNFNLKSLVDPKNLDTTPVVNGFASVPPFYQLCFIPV
Sequence of Cytochrome P450 2D6 (Homo sapiens) (P10635 whole entry, looked up): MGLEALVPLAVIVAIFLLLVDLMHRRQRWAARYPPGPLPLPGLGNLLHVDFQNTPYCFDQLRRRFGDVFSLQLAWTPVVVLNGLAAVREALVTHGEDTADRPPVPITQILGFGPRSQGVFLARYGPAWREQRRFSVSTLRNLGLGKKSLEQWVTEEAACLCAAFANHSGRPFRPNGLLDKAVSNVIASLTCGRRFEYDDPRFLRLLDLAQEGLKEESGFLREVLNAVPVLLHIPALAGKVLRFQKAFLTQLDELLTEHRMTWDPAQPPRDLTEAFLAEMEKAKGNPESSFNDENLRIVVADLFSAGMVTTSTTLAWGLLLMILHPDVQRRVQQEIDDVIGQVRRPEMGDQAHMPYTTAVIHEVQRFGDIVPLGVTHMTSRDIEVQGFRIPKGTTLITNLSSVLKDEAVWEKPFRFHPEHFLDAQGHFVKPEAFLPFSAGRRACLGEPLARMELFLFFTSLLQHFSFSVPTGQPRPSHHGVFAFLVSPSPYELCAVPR

For the molecule `O=S(=O)(c1ccccc1F)N1CCOc2c(N3CCNCC3)cccc21`, the Potency entry (in [1]; in [2]; in test [3]; in test [5]; with HeLa; in the test on SKOV3) was “inactive” each time. Besides, the Potency in test [4] is 9520 nM (active). The call with HaCat [6], in the test on KB-3-1 and in the test on HACAT [7] was inactive.
As for `C/C=C(\C)C(=O)OC1C2C3(C)CCC(OC4CC(OC)C(OC5OC(C)C(O)C(OC)C5O)C(C)O4)CC3CCC23OC32CCC(C(C)=O)C2(C)C1OC(=O)/C(C)=C/C` (stereo not given), the activity change, negative = cytotoxicity in test [2] is -5.07% [at 9.29 µM]; in the test with HeLa, 13% [at 11.6 µM]; with SKOV3 it was -30.2% [at 11.6 µM]. Also, the activity change, negative = viability loss in test [8] is -17.6% [at 9.23 µM]. Moreover, in [9], the activity change, negative = cell killing was -23.1% [at 9.23 µM]. In addition, the outcome in the test with HaCat [6] was inactive. The max response in the test on KB-3-1 was -21.8%. For the same molecule, the outcome with HACAT [7] is “inactive [at 9.27 µM]”.
As to `CC(O)(c1ccccc1)C(Cc1ccc(Cl)cc1)n1cncn1` (stereo not given), the Potency in [4] is 952 nM (active). For the same molecule, the Potency result (in test [5]; in the test on HeLa; in the test on SKOV3) was “inactive” each time. Further, the outcome in the test on HaCat [6] and with HACAT [7] was inactive. The max response in the test with KB-3-1 is -4.41%.
For `C[C@H]1CC[C@@H]2[C@@H](C)[C@H]3[C@H](C[C@H]4[C@@H]5CC=C6CC(O[C@@H]7O[C@H](CO)[C@@H](O)[C@H](O[C@@H]8O[C@H](CO)[C@@H](O)[C@H](O)[C@H]8O)[C@@H]7O[C@@H]7O[C@@H](C)[C@H](O)[C@@H](O)[C@H]7O)CC[C@]6(C)[C@H]5CC[C@]34C)N2C1` (stereo not given in full), the outcome in test [2] was “inactive [at 9.29 µM]”; in the test with NIH3T3, “inactive [at 9.27 µM]”. The figures for the max response in the test with HaCat [6] and with KB-3-1 were -13.1% and 2.33%, respectively. Besides, the activity change, negative = cytotoxicity in the test on HeLa was 8.23% [at 11.6 µM].
Regarding `CN1C(=O)[C@]23CC4C(C)(C)[C@@]5(C[C@@]41CN2CC[C@@]3(C)O)C(=O)Nc1c5ccc2c1OC=CC(C)(C)O2` (stereo not given in full), the Potency result (in test [2]; in test [8]; in test [9]; in the test on HeLa; in the test on SKOV3) was “inactive” each time. In addition, the max response with HaCat [6] was -7.56%; in the test with KB-3-1 it was 1.88%.
For `C/C=C1/CN2CC[C@]34C(=Nc5ccccc53)[C@@H]2C[C@@H]1[C@H]4C(=O)OC`, the Potency entry (in [2]; in test [8]; in test [9]; in test [5]; with HeLa; with SKOV3) was “inactive” in each case. In addition, the values for the max response with HaCat [6] and in the test on KB-3-1 were -0.364% and -1.68%, respectively.
Regarding `CC12Cc3cn[nH]c3C=C1CCC1C2CCC2(C)C1CCC2(C)O` (stereo not given), the Potency result (in [5]; with CRL-7250; in the test with HeLa; with SKOV3) was “inactive” each time. Moreover, in the test on HaCat [6], the max response is -0.609%.
Consider `CCCCCn1cc(C(=O)c2cccc3ccccc23)c2ccccc21`, for which the Potency entry (in test [2]; in test [3]; in test [8]; in test [9]; in test [5]; with HeLa) was “inactive” each time. For the same molecule, the Potency entry in the test with SKOV3 was “inactive”. The Potency in [4] was 1510 nM (active). Further, the max response is -4.01% in the test on HaCat [6] and -15.1% with KB-3-1.
On to `CC(=O)C1CCC2C3CCC4C[C@@H](O)CCC4(C)C3CCC12C` (stereo not given in full), for which the Potency entry (in test [5]; with HeLa) was “inactive” each time. Also, the max response in the test on HaCat [6] was -9.42%; in the test on KB-3-1, 0.129%. Moreover, in the test on NIH3T3, the outcome was inactive.

The record behind these values is PubChem BioAssay (NCATS).
